Experimental data as given in PubChem BioAssay (EPA / NIEHS).
Results filed as inconclusive are left out. Active and inactive are the calls of the source. How the source made its calls, unless noted: active means hit-call score of the fitted dose curve at least 0.9, where 1 is the maximum; inconclusive means response in the unintended direction; inactive means score below 0.9.

Assays:
[1] = target: Bile acid receptor (Homo sapiens) (UniProt Q96RI1); experiment: OT_FXR_FXRSRC1_1440: Odyssey Thera (OT) 24-hour HEK293T Protein-Complementation Assay for Farnesoid X receptor/SRC-1 Co-activator (AID 2283384)
Outline: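 Cell-based binding reporter: interaction of FXR with SRC-1 brings reporter fragments together, giving a fluorescence signal read 24 h after dosing of HEK293T cells.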

[2] = target: Retinoic acid receptor RXR-alpha (Homo sapiens) (UniProt P19793); experiment: OT_NURR1_NURR1RXRa_0480: Odyssey Thera (OT) 8-hour HEK293T Protein Complementation Assay for Nurr1/retinoid X receptor (RXR) (AID 2283385)
Outline: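 Compounds are applied to HEK293T cells carrying Nurr1 and RXRα linked to reporter fragments. After 8 h, fluorescence intensity reports heterodimer formation, with DMSO as baseline.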

[3] = target: Retinoic acid receptor RXR-alpha (Homo sapiens) (UniProt P19793); experiment: OT_NURR1_NURR1RXRa_1440: Odyssey Thera (OT) 24-hour HEK293T Protein Complementation Assay for Nurr1/retinoid X receptor (RXR) (AID 2283386)
Outline: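 Measured as fluorescence from a reconstituted split reporter, this 24 h HEK293T complementation assay scores compound-induced gain of Nurr1/RXRα association relative to DMSO.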

[4] = target: Peroxisome proliferator-activated receptor gamma (Homo sapiens) (UniProt P37231); experiment: OT_PPARg_PPARgSRC1_0480: Odyssey Thera (OT) 8-hour Protein-Complementation Assay for Peroxisome Proliferator-activated Receptor Gamma / SRC-1 Co-activator (AID 2283387)
Outline: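 HEK293T transiently transfected with PPARg and SRC-1 fused to Venus YFP fragments, compounds 8 h at 37C. Fixed, Draq5-stained cells imaged; nuclear/cytoplasmic 488 nm fluorescence ratio over at least 350 cells per image; gain fitted versus DMSO.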

[5] = target: Peroxisome proliferator-activated receptor gamma (Homo sapiens) (UniProt P37231); experiment: OT_PPARg_PPARgSRC1_1440: Odyssey Thera (OT) 24-hour Protein-Complementation Assay for Peroxisome Proliferator-activated Receptor Gamma/ SRC-1 Co-activator (AID 2283388)
Outline: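 HEK293T transiently transfected with PPARg/SRC-1 split-Venus YFP fusions 48 h before dosing, then treated 24 h at 37C. Fixed cells imaged; nuclear/cytoplasmic 488 nm fluorescence ratio, gain of signal versus DMSO.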

[6] = read-out: Tumor necrosis factor receptor superfamily member 6 (Homo sapiens) (UniProt P25445); experiment: LTEA_HepaRG_FAS: Life Technologies and Expression Analysis (LTEA) Assay for Fas cell surface death receptor (FAS) using HepaRG (AID 2283447; active means hit-call score of the fitted dose curve at least 0.9, where 1 is the maximum; inactive means score below 0.9); settings: mRNA level, 48 h; actives raise or lower the signal
Outline: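 FAS transcript level was measured by TaqMan qRT-PCR against three housekeeping genes after 48 h chemical exposure. Cells were HepaRG, 0.5% DMSO vehicle, with a top concentration of 100 uM and half-log dilutions over eight points, in duplicate.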

[7] = read-out: Cyclin D2 (CCND2), CCND2 (gene 894); experiment: LTEA_HepaRG_CCND2: Life Technologies and Expression Analysis (LTEA) Assay for Cyclin D2 (CCND2) using HepaRG (AID 2283449; active means hit-call score of the fitted dose curve at least 0.9, where 1 is the maximum; inactive means score below 0.9); settings: mRNA level, 48 h; actives raise or lower the signal
Outline: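 Read-out is CCND2 mRNA level measured by qRT-PCR in human HepaRG liver cells and normalised to three housekeeping genes. Chemicals were applied for 48 h at up to 100 uM, with gain or loss fitted relative to 0.5% DMSO.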

[8] = read-out: Cyclin Dependent Kinase Inhibitor 1A (CDKN1A), CDKN1A (gene 1026); experiment: LTEA_HepaRG_CDKN1A: Life Technologies and Expression Analysis (LTEA) Assay for Cyclin Dependent Kinase Inhibitor 1A (CDKN1A) using HepaRG (AID 2283450; active means hit-call score of the fitted dose curve at least 0.9, where 1 is the maximum; inactive means score below 0.9); settings: mRNA level, 48 h; actives raise or lower the signal
Outline: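 Differentiated HepaRG cells in serum-free induction medium, exposed 48 h in duplicate to eight half-log concentrations up to 100 uM in 0.5% DMSO. mRNA measured by TaqMan qRT-PCR, normalized to ACTB, GAPDH, POLR2A; bidirectional fit versus DMSO.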

[9] = CEETOX_H295R_11DCORT: CeeTox H295R High-throughput Steroidogenesis Assay for 11-Deoxycortisol (11DCORT) (AID 2283432; active means hit-call score of the fitted dose curve at least 0.9, where 1 is the maximum; inactive means score below 0.9;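 on AC50: 11-deoxycortisol secreted into the medium measured by LC-MS/MS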); settings: actives raise or lower the signal
Outline: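 H295R cells prestimulated 48 h with 10 uM forskolin, then exposed 48 h to chemical in 0.1% DMSO. 11-Deoxycortisol in medium quantified by HPLC-MS/MS after MTBE extraction; bidirectional fit versus DMSO. MTT viability read in same wells.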

[10] = CEETOX_H295R_OHPREG: CeeTox H295R High-throughput Steroidogenesis Assay for OH-Pregnenolone (OHPREG) (AID 2283434; active means hit-call score of the fitted dose curve at least 0.9, where 1 is the maximum; inactive means score below 0.9); settings: actives raise or lower the signal
Outline: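 Hormone levels in spent medium were measured by tandem mass spectrometry following liquid-liquid extraction. Cells (H295R) had been forskolin-stimulated (10 uM, 48 h) before a 48 h chemical exposure at 0.1% DMSO, with activity fitted in both directions against DMSO.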

[11] = CEETOX_H295R_OHPROG: CeeTox H295R High-throughput Steroidogenesis Assay for OH-Progesterone (OHPROG) (AID 2283435; active means hit-call score of the fitted dose curve at least 0.9, where 1 is the maximum; inactive means score below 0.9;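 on AC50: human adrenal H295R cells primed 48 h with 10 µM forskolin; 17alpha-hydroxyprogesterone secreted into medium measured by HPLC-MS/MS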); settings: actives raise or lower the signal
Outline: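 Secreted 17alpha-hydroxyprogesterone is read by tandem MS from media of forskolin-primed H295R cells dosed with chemical for 48 h. Activity is fitted in both directions against DMSO baseline; cytotoxic concentrations are re-tested diluted.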

[12] = CEETOX_H295R_ANDR: CeeTox H295R High-throughput Steroidogenesis Assay for Androstenedione (ANDR) (AID 2283436; active means hit-call score of the fitted dose curve at least 0.9, where 1 is the maximum; inactive means score below 0.9;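 further: human H295R adrenal cells exposed for 48 h with androstenedione measured in medium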); settings: actives raise or lower the signal
Outline: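 Read-out is androstenedione secreted into medium, measured by tandem mass spectrometry after liquid-liquid extraction. Cells were H295R, dosed for 48 h per modified OECD 456; activity fitted in both directions relative to DMSO.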

[13] = CEETOX_H295R_CORTIC: CeeTox H295R High-throughput Steroidogenesis Assay for Corticosterone (CORTIC) (AID 2283437; active means hit-call score of the fitted dose curve at least 0.9, where 1 is the maximum; inactive means score below 0.9;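 further: corticosterone secreted into medium quantified by mass spectrometry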); settings: actives raise or lower the signal
Outline: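 Corticosterone secreted into medium is measured by reverse-phase HPLC with tandem MS following liquid-liquid extraction. Cells are forskolin-stimulated (10 uM, 48 h) before 48 h test exposure; activity fitted in both directions against DMSO.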

[14] = CEETOX_H295R_CORTISOL: CeeTox H295R High-throughput Steroidogenesis Assay for Cortisol (AID 2283438; active means hit-call score of the fitted dose curve at least 0.9, where 1 is the maximum; inactive means score below 0.9;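 further: cortisol secreted into medium quantified by LC-MS/MS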); settings: actives raise or lower the signal
Outline: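 Human adrenocortical H295R cells (passage ≤10) received test chemicals for 48 h after forskolin priming. Secreted cortisol was measured by LC-MS/MS.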

[15] = CEETOX_H295R_DOC: CeeTox H295R High-throughput Steroidogenesis Assay for DOC (AID 2283439; active means hit-call score of the fitted dose curve at least 0.9, where 1 is the maximum; inactive means score below 0.9); settings: actives raise or lower the signal
Outline: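 Secreted DOC was quantified from H295R media by HPLC-MS/MS after 48 h chemical exposure following 48 h forskolin (10 uM) prestimulation. Values were fitted in both directions relative to DMSO, the negative control and baseline.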

[16] = CEETOX_H295R_ESTRADIOL: CeeTox H295R High-throughput Steroidogenesis Assay for Estradiol (AID 2283440; active means hit-call score of the fitted dose curve at least 0.9, where 1 is the maximum; inactive means score below 0.9;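 further: estradiol secreted into medium quantified by LC-MS/MS after dansyl derivatisation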); settings: actives raise or lower the signal
Outline: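 H295R cells pre-stimulated 48 h with 10 uM forskolin, then exposed 48 h to chemical in 0.1% DMSO. Medium estradiol quantified by MTBE extraction, dansyl derivatisation and HPLC-MS/MS; bidirectional fit versus DMSO; MTT viability required >/=70%.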

[17] = CEETOX_H295R_ESTRONE: CeeTox H295R High-throughput Steroidogenesis Assay for Estrone (AID 2283441; active means hit-call score of the fitted dose curve at least 0.9, where 1 is the maximum; inactive means score below 0.9;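 further: estrone secreted into medium measured by LC-MS/MS after dansyl derivatization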); settings: actives raise or lower the signal
Outline: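 H295R cells; 48 h forskolin (10 uM) prestimulation; 48 h compound exposure, 0.1% DMSO final. Medium estrone: MTBE extraction, dansyl derivatization, HPLC-MS/MS. Bidirectional fit vs DMSO.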

[18] = CEETOX_H295R_PROG: CeeTox H295R High-throughput Steroidogenesis Assay for Progesterone (PROG) (AID 2283442; active means hit-call score of the fitted dose curve at least 0.9, where 1 is the maximum; inactive means score below 0.9;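 on AC50: human H295R adrenal cells primed with 10 µM forskolin before dosing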); settings: actives raise or lower the signal
Outline: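 H295R adrenal cells prestimulated 48 h with 10 uM forskolin, then exposed 48 h to test chemical in 0.1% DMSO. Progesterone in medium quantified by HPLC-MS/MS after MTBE extraction; viability checked by MTT in same wells.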

[19] = read-out: Fatty acid synthase (Homo sapiens) (UniProt P49327); experiment: LTEA_HepaRG_FASN: Life Technologies and Expression Analysis (LTEA) Assay for Fatty Acid Synthase (FASN) using HepaRG (AID 2283448; active means hit-call score of the fitted dose curve at least 0.9, where 1 is the maximum; inactive means score below 0.9;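 on AC50: differentiated human HepaRG liver cells in serum-free induction medium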); settings: mRNA level, 48 h; actives raise or lower the signal
Outline: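 Transcript-level assay: HepaRG liver cells are treated for 48 h across an eight-point range topping at 100 uM, and FASN mRNA, normalized to three housekeeping genes, is compared with DMSO controls in both directions.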

[20] = read-out: Cyclin D1 (CCND1), CCND1 (gene 595); experiment: LTEA_HepaRG_CCND1: Life Technologies and Expression Analysis (LTEA) Assay for Cyclin D1 (CCND1) using HepaRG (AID 2283451; active means hit-call score of the fitted dose curve at least 0.9, where 1 is the maximum; inactive means score below 0.9); settings: mRNA level, 48 h; actives raise or lower the signal
Outline: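 Differentiated HepaRG cells exposed 48 h in serum-free induction medium to eight half-log concentrations from 100 uM top, 0.5% DMSO, duplicates. CCND1 mRNA measured by Fluidigm TaqMan qRT-PCR, normalised to ACTB, GAPDH, POLR2A; bidirectional fit.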

Measured: AC50

Chain of Fatty acid synthase (Homo sapiens) (P49327 whole entry, looked up): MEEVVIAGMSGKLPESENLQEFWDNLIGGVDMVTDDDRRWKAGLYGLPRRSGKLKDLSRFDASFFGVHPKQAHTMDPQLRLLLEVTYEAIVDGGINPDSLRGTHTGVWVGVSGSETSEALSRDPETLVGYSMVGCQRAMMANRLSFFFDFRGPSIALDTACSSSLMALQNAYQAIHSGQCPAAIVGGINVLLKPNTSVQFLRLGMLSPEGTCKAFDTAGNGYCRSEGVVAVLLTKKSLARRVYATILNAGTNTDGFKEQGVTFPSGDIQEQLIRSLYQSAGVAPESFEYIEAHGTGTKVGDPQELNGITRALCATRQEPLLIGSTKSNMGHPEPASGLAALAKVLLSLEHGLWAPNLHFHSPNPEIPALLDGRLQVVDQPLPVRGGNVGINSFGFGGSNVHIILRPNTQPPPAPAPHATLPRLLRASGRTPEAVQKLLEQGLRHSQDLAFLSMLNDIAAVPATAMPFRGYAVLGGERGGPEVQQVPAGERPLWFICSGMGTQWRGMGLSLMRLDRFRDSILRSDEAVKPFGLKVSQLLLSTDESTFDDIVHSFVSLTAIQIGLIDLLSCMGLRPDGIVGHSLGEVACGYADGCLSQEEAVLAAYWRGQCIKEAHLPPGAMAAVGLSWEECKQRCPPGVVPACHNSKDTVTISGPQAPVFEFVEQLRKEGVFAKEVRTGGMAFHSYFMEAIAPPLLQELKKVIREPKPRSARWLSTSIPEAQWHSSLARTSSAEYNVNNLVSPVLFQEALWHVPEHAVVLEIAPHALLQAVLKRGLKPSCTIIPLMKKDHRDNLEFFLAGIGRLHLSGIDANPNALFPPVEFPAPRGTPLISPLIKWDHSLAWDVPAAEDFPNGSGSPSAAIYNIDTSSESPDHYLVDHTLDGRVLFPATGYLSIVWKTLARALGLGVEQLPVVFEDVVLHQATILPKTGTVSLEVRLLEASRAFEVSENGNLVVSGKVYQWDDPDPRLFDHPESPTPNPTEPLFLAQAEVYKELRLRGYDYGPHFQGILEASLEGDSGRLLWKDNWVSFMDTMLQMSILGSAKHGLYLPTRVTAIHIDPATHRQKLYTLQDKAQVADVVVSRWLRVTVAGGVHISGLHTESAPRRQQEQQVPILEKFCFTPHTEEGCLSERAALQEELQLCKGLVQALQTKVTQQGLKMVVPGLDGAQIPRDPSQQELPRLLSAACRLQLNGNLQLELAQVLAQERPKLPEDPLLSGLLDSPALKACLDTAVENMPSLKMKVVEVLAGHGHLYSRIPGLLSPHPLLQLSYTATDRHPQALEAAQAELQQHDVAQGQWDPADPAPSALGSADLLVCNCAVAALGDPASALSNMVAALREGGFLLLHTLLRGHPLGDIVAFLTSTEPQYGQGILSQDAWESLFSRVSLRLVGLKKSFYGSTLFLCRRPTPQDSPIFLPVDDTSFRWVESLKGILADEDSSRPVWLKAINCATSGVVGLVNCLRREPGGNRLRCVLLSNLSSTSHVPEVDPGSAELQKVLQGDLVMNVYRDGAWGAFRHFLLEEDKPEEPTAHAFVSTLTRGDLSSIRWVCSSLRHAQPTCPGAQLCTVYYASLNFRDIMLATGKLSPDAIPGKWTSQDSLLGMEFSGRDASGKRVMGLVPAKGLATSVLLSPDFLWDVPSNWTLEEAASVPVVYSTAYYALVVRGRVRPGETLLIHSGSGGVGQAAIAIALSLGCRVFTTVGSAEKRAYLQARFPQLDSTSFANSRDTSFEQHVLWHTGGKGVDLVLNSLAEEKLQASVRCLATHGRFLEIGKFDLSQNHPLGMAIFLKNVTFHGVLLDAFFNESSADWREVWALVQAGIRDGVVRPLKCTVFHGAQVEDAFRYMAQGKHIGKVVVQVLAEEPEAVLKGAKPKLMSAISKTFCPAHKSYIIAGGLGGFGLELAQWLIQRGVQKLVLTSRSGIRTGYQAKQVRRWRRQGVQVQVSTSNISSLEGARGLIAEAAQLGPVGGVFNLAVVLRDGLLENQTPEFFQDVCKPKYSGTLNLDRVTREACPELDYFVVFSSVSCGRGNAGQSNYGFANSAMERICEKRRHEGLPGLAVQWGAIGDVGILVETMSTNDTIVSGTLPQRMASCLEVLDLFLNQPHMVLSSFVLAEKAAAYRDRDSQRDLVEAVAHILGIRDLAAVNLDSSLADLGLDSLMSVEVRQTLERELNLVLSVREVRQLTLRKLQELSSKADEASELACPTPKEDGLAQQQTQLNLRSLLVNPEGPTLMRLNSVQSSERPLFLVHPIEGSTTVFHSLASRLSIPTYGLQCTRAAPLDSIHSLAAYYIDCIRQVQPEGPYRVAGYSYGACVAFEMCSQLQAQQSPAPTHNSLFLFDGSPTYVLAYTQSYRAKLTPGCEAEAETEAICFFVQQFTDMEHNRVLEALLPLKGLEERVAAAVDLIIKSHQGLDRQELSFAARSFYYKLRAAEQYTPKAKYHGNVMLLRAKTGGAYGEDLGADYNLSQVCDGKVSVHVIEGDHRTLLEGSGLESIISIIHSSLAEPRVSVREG
Chain of Retinoic acid receptor RXR-alpha (Homo sapiens) (P19793 whole entry, looked up, the tested form may be a part): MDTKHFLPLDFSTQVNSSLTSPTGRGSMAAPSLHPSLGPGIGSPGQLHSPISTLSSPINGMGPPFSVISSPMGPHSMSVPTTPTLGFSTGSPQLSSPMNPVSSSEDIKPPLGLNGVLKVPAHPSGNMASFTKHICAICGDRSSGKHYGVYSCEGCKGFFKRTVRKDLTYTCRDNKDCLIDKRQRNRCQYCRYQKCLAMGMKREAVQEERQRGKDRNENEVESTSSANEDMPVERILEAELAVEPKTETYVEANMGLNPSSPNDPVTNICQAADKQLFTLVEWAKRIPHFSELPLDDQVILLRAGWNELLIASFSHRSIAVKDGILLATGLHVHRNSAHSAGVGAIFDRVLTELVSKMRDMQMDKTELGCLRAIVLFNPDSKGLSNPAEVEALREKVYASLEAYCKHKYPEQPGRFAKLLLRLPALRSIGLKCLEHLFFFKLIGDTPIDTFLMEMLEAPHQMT
Chain of Peroxisome proliferator-activated receptor gamma (Homo sapiens) (P37231 whole entry, looked up, the tested form may be a part): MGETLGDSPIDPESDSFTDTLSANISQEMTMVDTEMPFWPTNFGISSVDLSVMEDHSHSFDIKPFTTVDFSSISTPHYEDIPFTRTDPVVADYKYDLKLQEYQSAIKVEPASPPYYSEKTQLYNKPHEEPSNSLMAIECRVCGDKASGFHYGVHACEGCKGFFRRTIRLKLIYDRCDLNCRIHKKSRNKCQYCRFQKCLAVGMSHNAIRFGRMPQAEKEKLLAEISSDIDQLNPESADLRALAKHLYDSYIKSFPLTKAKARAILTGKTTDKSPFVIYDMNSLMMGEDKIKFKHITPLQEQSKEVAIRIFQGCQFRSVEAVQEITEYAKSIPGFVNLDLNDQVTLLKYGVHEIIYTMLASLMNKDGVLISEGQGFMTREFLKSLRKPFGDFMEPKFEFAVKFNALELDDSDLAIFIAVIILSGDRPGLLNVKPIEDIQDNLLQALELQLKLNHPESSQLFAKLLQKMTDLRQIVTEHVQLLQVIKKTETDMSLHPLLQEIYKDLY
Chain of Bile acid receptor (Homo sapiens) (Q96RI1 whole entry, looked up, the tested form may be a part): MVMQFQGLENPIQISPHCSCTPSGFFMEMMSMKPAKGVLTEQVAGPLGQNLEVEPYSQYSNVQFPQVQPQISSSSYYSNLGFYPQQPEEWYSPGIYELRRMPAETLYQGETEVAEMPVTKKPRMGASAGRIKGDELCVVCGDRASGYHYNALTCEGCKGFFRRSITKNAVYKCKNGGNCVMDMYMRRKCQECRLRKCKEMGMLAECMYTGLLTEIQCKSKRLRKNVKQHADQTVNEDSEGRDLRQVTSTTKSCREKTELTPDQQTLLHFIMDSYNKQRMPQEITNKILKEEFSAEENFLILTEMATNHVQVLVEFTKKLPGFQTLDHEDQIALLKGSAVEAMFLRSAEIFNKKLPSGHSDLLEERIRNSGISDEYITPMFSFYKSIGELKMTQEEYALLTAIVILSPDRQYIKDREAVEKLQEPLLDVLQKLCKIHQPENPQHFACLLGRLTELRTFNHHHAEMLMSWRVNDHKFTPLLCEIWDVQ

CCCCCCCCCCCO
inactive: [1] | [2] | [3] | [4] | [5] | [6] | [7] | [8]

O=C(Nc1ccc(Cl)cc1)Nc1ccc(Cl)c(Cl)c1
inactive: [3] | [4] | [5] | [12] | [13] | [14] | [16] | [17] | [8] | [20]
active: [2] 12.5 µM | [9] 0.599 µM | [10] 0.5 µM | [11] 0.418 µM | [15] 0.417 µM | [18] 0.318 µM | [6] 23.1 µM | [19] 17.5 µM

O=C(O)c1ccccc1C(=O)OCc1ccccc1
inactive: [2] | [3] | [4] | [5] | [6] | [7]

c1ccc2ccccc2c1
inactive: [3] | [4] | [5] | [6] | [7] | [20]

COc1ccc2cc(S(=O)(=O)N[C@H](CC(=O)N[C@H](Cc3ccc(CN4[C@H](C)CCC[C@@H]4C)cc3)C(=O)N(C)C(C)C)c3ccc4c(c3)OCO4)ccc2c1
inactive: [4] | [5]
active: [2] 11.1 µM | [6] 15.1 µM

CN(C)C(=O)C1(N2CCCCC2)CCN(CC[C@@]2(c3ccc(Cl)c(Cl)c3)CN(C(=O)c3ccccc3)CCO2)CC1
inactive: [4] | [5] | [6] | [7]
active: [19] 61 µM

OCCO
inactive: [3] | [4] | [5] | [19] | [7] | [8] | [20]

NC(=O)c1nc(-c2cccc(-c3cc(F)ccc3OCC(F)(F)C(F)(F)F)c2)n[nH]1
active: [19] 79 µM
inactive: [4] | [5] | [9] | [10] | [11] | [12] | [13] | [14] | [15] | [16] | [17] | [18] | [6] | [7] | [20]

Cc1ccc(C(C)C)cc1
inactive: [2] | [3] | [4] | [5] | [6] | [8] | [20]

O=C(O)Cc1cc(I)c(Oc2ccc(O)c(I)c2)c(I)c1
active: [6] 88.6 µM | [19] 50 µM
inactive: [4] | [5] | [7]
